Source: PubChem BioAssay (The Scripps Research Institute Molecular Screening Center)
Only some compounds are listed: those with a hit (about 1.2% of all), similar ones and a draw of the others.
ABHD5 PLIN5 PPI: blocks binding of human ABHD5 to perilipin-5 | Q00G26+Q8WTS1 | Split G. princeps luciferase complementation, luminescence, 4 h | inhibition, % at 4 µM | hit rate 0.78% among 360,000 | AID 602281;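 active = inhibition above the mean inhibition across every tested compound plus 3 SD, cut at about 22% in these data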
TLR4 MyD88 comp: inhibitors of human TLR4-MyD88 binding; O00206+Q99836; hit rate 0.18% among 200,000; HeLa CL3-4 TLR4/MyD88 BLA complementation, FRET ratio; inhibition, % at 8.4 µM; in the data active = inhibition above about 25%
Target sequence (O00206 whole entry, looked up): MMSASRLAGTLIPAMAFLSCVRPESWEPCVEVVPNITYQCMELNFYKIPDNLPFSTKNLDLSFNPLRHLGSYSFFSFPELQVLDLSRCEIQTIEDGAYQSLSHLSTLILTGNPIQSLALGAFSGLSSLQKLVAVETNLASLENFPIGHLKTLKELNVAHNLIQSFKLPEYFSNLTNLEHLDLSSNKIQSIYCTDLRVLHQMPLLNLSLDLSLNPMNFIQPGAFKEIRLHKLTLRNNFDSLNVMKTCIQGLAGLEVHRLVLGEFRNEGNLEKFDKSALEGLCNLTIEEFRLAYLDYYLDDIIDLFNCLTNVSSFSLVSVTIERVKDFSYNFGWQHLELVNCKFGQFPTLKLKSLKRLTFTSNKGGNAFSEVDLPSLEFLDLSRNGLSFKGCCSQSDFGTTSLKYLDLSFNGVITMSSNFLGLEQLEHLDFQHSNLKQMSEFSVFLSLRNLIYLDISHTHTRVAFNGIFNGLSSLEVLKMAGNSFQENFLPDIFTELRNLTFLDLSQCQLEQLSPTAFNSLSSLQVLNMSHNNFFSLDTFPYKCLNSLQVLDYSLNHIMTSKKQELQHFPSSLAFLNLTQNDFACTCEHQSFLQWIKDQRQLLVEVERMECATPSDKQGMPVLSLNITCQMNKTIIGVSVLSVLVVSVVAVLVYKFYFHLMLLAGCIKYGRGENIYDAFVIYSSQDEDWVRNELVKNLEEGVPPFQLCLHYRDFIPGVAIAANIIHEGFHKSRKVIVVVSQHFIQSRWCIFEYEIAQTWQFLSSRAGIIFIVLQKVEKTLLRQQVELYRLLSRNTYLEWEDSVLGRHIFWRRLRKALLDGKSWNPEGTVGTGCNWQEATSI
Target sequence (Q99836 whole entry, looked up): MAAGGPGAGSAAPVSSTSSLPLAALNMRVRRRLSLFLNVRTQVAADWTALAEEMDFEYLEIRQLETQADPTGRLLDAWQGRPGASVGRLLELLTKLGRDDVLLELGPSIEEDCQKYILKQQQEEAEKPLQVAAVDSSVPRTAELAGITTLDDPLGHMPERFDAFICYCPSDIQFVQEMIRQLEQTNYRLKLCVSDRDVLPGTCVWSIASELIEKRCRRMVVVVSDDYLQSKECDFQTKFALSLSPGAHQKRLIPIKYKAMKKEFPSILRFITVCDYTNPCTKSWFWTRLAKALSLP
NOD2 RIPK2 PPI: inhibitors of human NOD2-RIPK2 interaction; hit rate 0.38% among 360,000; CHO BLA complementation NOD2-RIPK2, CCF4 ratio; O43353; inhibition, % at 4.98 µM; in the data active = inhibition above about 21%
TLR9-MyD88 block: TLR9-MyD88 interaction inhibition; hit rate 0.21% among 340,000; inhibition, % at 4.98 µM; CHO BLA complementation TLR9-MyD88, CCF4 FRET ratio; AID 504734; Q9NR96+Q99836;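 active = inhibition above the mean over all tested compounds plus 3 SD, cut at about 21% in these data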
ABHD5-PLIN5 conf: ABHD5-PLIN5 interaction inhibition, confirmed. inhibition, % at 4 µM. biochemical ABHD5-PLIN5 interaction, luminescence. shares compounds with ABHD5 PLIN5 PPI. hit rate 67% among 2,200; in the data active = inhibition above about 23%
HNF4 counter: counter-screen for ABHD5-PLIN5 inhibitors: HNF4 split-luciferase; inhibition, % at 4 µM; hit rate 77% among 2,200; shares compounds with ABHD5 PLIN5 PPI; HNF4 dimerization, luminescence, biochemical;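 active = mean inhibition across replicate wells exceeding the computed hit threshold, cut at about 13% in these data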;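 note: light from luciferase halves that rejoin when HNF4 fusion proteins dimerize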
A number is an active result; i = inactive; nt = not tested or not shown.

SMILES | ABHD5 PLIN5 PPI | TLR4 MyD88 comp | NOD2 RIPK2 PPI | TLR9-MyD88 block | ABHD5-PLIN5 conf | HNF4 counter
Cc1cc2c(NCc3ccccc3)ncnc2s1 | i | nt | i | i | nt | nt
Cc1ccc(O)c(C(=O)C=Cc2ccccc2)c1 | 41 | nt | i | i | 88 | 55
COCCCN1CCN(C2Cc3ccccc3Sc3ccc(Cl)cc32)CC1 (stereo not drawn) | 25 | i | i | i | i | i
CCOC(=O)c1cc2c(=O)n3ccccc3nc2n(CC(C)C)c1=NC(=O)c1ccco1 | i | i | i | i | nt | nt
COc1ccc(/C=C2\CC/C(=C\c3ccc(OC)c(OC)c3)C2=O)cc1OC | 30.7 | i | i | i | 57.7 | 44.2
Cc1n[nH]c(C)c1S(=O)(=O)N1CCC(C(=O)Nc2cccc(F)c2)CC1 | i | nt | i | i | nt | nt
CC1=C(C(=O)N2CCCCCC2)CC(CC(=O)NCCN2CCOCC2)C(=O)N1CCC1=CCCCC1 (stereo not drawn) | i | nt | i | nt | nt | nt
Cc1cccc(C)c1-n1nnnc1C(c1ccnc2ccccc12)N(Cc1ccccc1)Cc1ccccc1 (stereo not drawn) | i | nt | i | nt | nt | nt
C=C[C@]1(C)C=C2CC[C@H]3[C@@](C)(CCC[C@@]3(C)C(=O)O)[C@@H]2CC1 | i | nt | i | i | nt | nt
O=c1[nH][nH]c2c1[C@H](c1ccc(Cl)cc1)O[C@H](C1CC1)C2 | 23 | nt | i | nt | 38 | 25
Cc1ccc(/C=C/C(=O)c2ccccc2O)cc1 | i | nt | i | i | nt | nt
CCOc1ccccc1-c1cc(NC)ncn1 | i | nt | i | nt | nt | nt
Cc1cccc(C=CC(=O)c2ccccc2)c1 | 27 | nt | i | i | 57 | 44
O=[N+]([O-])c1cccc(/C=C/c2nc[nH]c2[N+](=O)[O-])c1 | i | nt | i | i | nt | nt
CCCn1c(=NC(C)=O)c(C#N)cc2c(=O)n3cccc(C)c3nc21 | nt | i | nt | nt | nt | nt
Oc1c(C(c2ccccc2)N2CCCCC2)ccc2ccccc12 (stereo not drawn) | 37.6 | nt | i | i | 96.1 | 47.7
C=CCn1c(SCC(=O)NCCOC)nc2scc(-c3ccco3)c2c1=O | 32 | i | i | i | 42 | 82
CCCC(=O)NC(c1cccc([N+](=O)[O-])c1)c1ccc2cccnc2c1O (stereo not drawn) | 29 | nt | i | i | 26 | i
CCOc1cc(/C=C2\C(=O)N(Cc3ccc(C)cc3)C(C)=C2C(=O)OC)ccc1O | 23.1 | i | i | i | 50.1 | 39.5
Cc1cc(C)c(C(=O)/C=C/c2cccc3ccccc23)c(=O)[nH]1 | 54 | i | i | i | 64 | 61
O=C(O)c1ccc(Cn2cc(/C=C\[N+](=O)[O-])c3ccccc32)o1 | i | nt | i | i | nt | nt
CC(OC(=O)CC1CCCCC1)C(=O)Nc1ccc(F)cc1 (stereo not drawn) | i | nt | i | i | nt | nt
CC(=O)NC(CSC(CC(=O)c1ccco1)c1ccc(C)cc1)C(=O)O (stereo not drawn) | 50 | i | i | i | 40 | 40
N#CC1=C(Nc2ccccc2Cl)SC(c2ccncc2)NC1=O (stereo not drawn) | i | nt | i | nt | nt | nt
COc1ccc(NCc2nn(CC(=O)c3ccc(Br)cc3)c3[n+]2CCCCC3)cc1 | i | i | i | i | nt | nt
SMILES | ABHD5 PLIN5 PPI | TLR4 MyD88 comp | NOD2 RIPK2 PPI | TLR9-MyD88 block | ABHD5-PLIN5 conf | HNF4 counter
O=C(/C=C/c1ccccc1[N+](=O)[O-])c1ccccc1Br | 81.6 | i | i | i | 98.5 | 97.8
CC(=O)N(C)c1ccc(N=C2C(=O)Nc3ccccc32)cc1 | i | nt | i | i | nt | nt
COc1ccc(-n2c(N)c(C(=O)NCc3ccco3)c3nc4ccccc4nc32)cc1 | 33 | i | i | i | 31 | 32
O=C(CSc1c2c(nc3cc(Cl)ccc13)CCCC2)NCc1ccco1 | 24.3 | i | i | i | 42.4 | 38.0
Cc1ccc(C)c(S(=O)(=O)N2CCCC2CNC(=O)C(=O)NC2CC2)c1 (stereo not drawn) | i | nt | i | i | nt | nt
O=C(N/N=C/C(Br)=C/c1ccccc1)c1cc(-c2ccco2)[nH]n1 | 24.6 | i | i | i | 22.2 | 72.0
O=C(/C=C/c1cccnc1)c1ccc(O)cc1 | 29 | nt | i | i | 49 | 48
COc1ccc(/C=C/C(=O)NCC2COc3ccccc3O2)cc1OC (stereo not drawn) | i | i | i | i | nt | nt
O=C(Nc1ccc(Br)cc1F)c1cccnc1 | i | i | i | i | nt | nt
Cc1ccc(C(=O)NC(=O)CSc2nncn2C)cc1 | i | nt | i | i | nt | nt
CCOC(=O)c1c(CSC(=N)N)n(-c2ccc(C)cc2)c2cc(Br)c(OC(C)=O)cc12 | 31 | i | i | i | 33 | 30
CCCn1c2c(c(=N)c3c1CCC3)CCC2 | i | nt | i | i | nt | nt
N=c1c(C(=O)NCc2ccc(F)cc2)cc2c(=O)n3ccccc3nc2n1CC1CCCO1 (stereo not drawn) | i | i | i | i | nt | nt
CCOc1ccc(S(=O)(=O)NCc2ccco2)c2ccccc12 | 26.2 | i | i | i | i | i
CCn1cc(CN2CCCC(C(=O)Nc3cccc(-c4cc5ccccc5[nH]4)c3)C2)c(C)n1 (stereo not drawn) | 31 | nt | i | i | i | i
COc1cc(/C=C2\CC/C(=C\c3ccc(OCCO)c(OC)c3)C2=O)ccc1OCCO | i | i | i | i | nt | nt
Fc1ccc2c(c1)Sc1ccc(Cl)cc1CC2N1CCN(CCC2OCCO2)CC1 (stereo not drawn) | i | nt | i | i | nt | nt
CCN1CC(=O)Nc2cc(S(=O)(=O)N3CCOCC3)ccc21 | 32 | i | i | i | 49 | 46
O=C(Cn1nc(CNc2ccc(Cl)cc2)[n+]2c1CCCCC2)c1ccc(Br)cc1 | 30 | i | i | i | i | i
CC(C)(C)NC(=O)C(c1ccncc1)N(Cc1ccco1)C(=O)c1ccc(-c2ccccc2)[nH]1 (stereo not drawn) | 30 | i | i | i | 31 | 44
O=c1[nH]c(C2CCN(S(=O)(=O)c3ccc(S(=O)(=O)NC4CC4)cc3)CC2)nc2c1nnn2Cc1ccc(F)cc1 | 28 | nt | i | i | 48 | i
COC(=O)c1ccc(/C=C/C(=O)c2cccc(OC)c2)cc1 | i | i | i | i | nt | nt
CN(C)CCn1cnc2c(c1=N)C(c1ccccc1)c1ccc3ccccc3c1O2 (stereo not drawn) | 25.9 | nt | i | i | i | i
N=c1c(C(=O)NCc2ccco2)cc2c(=O)n3ccccc3nc2n1CC1CCCO1 (stereo not drawn) | 28 | i | i | i | i | i
COc1ccc(C(CNC(=O)C(C)Sc2ccccc2)N2CCOCC2)cc1 (stereo not drawn) | i | nt | i | i | nt | nt
SMILES | ABHD5 PLIN5 PPI | TLR4 MyD88 comp | NOD2 RIPK2 PPI | TLR9-MyD88 block | ABHD5-PLIN5 conf | HNF4 counter
COc1cc(/C=C/C(=O)O)cc(S(=O)(=O)Nc2ccccc2C(=O)NCc2ccco2)c1OC | i | nt | i | i | nt | nt
CCc1cccc2c(C(=O)CSc3nnc(C4CC4)o3)c[nH]c12 | i | nt | i | i | nt | nt
Cc1ccc(/C=C2/NC(=O)N(Cc3ccccc3)C2=O)o1 | 44 | i | i | i | 58 | 68
O=c1[nH][nH]c2c1[C@H](c1ccccc1)O[C@H](C1CCCCC1)C2 | 31 | nt | i | nt | 34 | 44
Cc1cc(=O)nc2c3ccccc3n(C(C)C(=O)NCCN3CCOCC3)n12 (stereo not drawn) | i | nt | i | i | nt | nt
O=C1C=C(NC2=CC3OC(c4ccccc4)OCC3OC2=O)CCC1 (stereo not drawn) | 26.4 | i | i | i | 86.6 | 95.5
